In the supplement of paper PMC11732987, “Enantioselective OTUD7B fragment discovery through chemoproteomics screening and high-throughput optimisation” (Communications Chemistry, 2025):

Key:
Experiment in all cases: log2 ratio of Biotin-Ahx-Ub-VS probe labelling (fragment/DMSO); higher = less target engagement (more negative = stronger competition), active = hit call of the paper (q ≤ 0.05, log2 ratio ≤ -1)
Details in all cases: compound concentration: 200 uM; treatment time: 3 h
USP34 = USP34 (UniProt Q70CQ2)
Chain of USP34 (Q70CQ2 whole entry, the tested form may be a part): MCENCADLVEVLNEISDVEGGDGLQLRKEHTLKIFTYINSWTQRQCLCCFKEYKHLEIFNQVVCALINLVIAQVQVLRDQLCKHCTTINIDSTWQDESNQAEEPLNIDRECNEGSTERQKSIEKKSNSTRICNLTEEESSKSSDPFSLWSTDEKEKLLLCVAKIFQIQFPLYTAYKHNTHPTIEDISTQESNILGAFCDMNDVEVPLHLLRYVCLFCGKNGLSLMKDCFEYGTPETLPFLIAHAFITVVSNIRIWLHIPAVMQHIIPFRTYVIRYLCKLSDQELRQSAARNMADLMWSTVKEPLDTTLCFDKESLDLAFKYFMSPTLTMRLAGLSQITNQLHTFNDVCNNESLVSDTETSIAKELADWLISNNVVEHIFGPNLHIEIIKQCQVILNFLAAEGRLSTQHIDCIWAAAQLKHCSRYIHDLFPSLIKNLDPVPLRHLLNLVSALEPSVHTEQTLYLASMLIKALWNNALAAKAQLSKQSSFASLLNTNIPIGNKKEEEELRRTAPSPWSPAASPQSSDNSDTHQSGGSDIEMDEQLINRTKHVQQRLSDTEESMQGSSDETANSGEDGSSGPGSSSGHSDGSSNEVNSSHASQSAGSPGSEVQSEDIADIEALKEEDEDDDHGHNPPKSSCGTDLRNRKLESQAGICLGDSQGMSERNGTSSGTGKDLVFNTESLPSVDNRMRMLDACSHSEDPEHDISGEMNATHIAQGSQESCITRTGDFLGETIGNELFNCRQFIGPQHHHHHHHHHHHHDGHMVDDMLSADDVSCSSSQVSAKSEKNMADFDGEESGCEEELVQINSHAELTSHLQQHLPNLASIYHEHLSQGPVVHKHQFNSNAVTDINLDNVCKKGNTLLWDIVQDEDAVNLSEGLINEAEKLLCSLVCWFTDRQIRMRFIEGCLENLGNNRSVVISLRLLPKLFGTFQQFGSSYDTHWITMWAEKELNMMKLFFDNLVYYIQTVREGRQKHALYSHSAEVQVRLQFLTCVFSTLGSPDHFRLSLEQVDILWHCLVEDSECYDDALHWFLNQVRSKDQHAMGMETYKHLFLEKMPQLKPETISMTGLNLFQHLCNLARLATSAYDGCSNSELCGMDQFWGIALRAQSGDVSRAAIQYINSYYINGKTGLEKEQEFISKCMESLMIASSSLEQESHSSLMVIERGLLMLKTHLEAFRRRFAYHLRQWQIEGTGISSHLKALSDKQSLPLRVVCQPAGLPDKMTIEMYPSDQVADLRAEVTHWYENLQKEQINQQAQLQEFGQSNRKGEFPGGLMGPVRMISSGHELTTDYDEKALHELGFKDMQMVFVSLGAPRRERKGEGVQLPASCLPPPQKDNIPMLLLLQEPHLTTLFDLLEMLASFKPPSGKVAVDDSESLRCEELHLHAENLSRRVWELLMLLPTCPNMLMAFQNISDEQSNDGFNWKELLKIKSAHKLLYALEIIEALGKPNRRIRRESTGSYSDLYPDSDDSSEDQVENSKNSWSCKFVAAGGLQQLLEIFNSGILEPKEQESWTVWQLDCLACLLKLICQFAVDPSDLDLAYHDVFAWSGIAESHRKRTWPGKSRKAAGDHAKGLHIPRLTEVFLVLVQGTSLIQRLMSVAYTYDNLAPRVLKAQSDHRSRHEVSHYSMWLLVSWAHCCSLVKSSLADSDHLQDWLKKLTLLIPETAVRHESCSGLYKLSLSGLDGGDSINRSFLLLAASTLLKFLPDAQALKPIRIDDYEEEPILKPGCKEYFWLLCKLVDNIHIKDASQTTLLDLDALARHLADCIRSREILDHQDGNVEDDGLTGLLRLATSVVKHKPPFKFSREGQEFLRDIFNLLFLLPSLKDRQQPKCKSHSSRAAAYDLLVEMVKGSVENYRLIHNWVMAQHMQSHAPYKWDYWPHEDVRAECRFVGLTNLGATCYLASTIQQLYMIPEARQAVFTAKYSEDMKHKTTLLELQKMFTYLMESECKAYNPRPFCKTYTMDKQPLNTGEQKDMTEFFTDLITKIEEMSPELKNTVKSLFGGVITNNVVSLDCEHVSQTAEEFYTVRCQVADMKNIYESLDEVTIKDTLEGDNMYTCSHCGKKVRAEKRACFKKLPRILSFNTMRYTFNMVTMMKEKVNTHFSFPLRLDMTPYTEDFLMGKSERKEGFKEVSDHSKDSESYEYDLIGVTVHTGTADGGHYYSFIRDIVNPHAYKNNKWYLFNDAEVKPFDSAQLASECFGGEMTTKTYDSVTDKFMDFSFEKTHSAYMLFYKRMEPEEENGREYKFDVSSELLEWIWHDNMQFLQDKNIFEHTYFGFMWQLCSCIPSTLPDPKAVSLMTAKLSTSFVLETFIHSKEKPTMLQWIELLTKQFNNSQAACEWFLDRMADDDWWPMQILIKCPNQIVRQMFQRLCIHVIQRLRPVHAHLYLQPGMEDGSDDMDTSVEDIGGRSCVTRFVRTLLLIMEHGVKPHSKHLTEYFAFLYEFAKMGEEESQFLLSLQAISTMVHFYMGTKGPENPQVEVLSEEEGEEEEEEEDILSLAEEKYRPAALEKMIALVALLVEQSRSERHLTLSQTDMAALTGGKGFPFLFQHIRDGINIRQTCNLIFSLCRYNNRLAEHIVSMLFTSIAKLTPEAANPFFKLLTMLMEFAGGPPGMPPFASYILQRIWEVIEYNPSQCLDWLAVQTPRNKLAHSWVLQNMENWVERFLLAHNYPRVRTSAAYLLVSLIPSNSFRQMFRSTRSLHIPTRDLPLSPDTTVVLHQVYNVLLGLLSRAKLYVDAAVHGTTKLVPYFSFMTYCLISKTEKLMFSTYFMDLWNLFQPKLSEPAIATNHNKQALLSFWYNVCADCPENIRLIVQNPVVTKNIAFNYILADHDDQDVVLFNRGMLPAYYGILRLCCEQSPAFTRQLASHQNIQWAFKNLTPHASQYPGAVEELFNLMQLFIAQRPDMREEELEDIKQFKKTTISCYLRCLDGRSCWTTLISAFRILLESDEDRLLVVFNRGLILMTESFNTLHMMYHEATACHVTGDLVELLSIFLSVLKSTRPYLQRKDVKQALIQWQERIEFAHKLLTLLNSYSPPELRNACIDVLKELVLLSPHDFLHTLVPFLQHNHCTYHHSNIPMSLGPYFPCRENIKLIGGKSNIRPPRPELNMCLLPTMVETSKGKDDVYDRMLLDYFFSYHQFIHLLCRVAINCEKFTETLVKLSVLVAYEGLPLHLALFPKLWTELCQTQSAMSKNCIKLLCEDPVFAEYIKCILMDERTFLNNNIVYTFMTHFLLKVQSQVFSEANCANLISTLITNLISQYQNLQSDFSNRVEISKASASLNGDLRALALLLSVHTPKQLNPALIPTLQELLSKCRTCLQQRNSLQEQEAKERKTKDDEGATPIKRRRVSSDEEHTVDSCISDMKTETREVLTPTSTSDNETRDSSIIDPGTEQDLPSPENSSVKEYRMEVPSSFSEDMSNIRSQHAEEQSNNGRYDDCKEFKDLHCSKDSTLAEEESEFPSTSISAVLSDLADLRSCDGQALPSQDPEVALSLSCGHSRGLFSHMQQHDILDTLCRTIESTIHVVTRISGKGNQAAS
Procedure, shortened: (§1)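 Labelled DUBs from HEK293T lysate were NeutrAvidin-enriched, digested with LysC and trypsin, and run by diaPASEF LC-MS/MS. Before that, each 495 µg sample in Tris/CHAPS/IGEPAL buffer with protease inhibitors was treated in triplicate with fragment at 200 µM or vehicle for 3 h, then with Biotin-Ahx-Ub-VS at 0.5 µM final for 1 h. Values are average log2 ratios of fragment over vehicle by unpaired t-test, based on global-median-normalised Spectronaut label-free quantities from proteins with ≥2 unique peptides.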

USP36 = target: T1, USP36 (UniProt Q9P275)
T1 sequence (whole entry): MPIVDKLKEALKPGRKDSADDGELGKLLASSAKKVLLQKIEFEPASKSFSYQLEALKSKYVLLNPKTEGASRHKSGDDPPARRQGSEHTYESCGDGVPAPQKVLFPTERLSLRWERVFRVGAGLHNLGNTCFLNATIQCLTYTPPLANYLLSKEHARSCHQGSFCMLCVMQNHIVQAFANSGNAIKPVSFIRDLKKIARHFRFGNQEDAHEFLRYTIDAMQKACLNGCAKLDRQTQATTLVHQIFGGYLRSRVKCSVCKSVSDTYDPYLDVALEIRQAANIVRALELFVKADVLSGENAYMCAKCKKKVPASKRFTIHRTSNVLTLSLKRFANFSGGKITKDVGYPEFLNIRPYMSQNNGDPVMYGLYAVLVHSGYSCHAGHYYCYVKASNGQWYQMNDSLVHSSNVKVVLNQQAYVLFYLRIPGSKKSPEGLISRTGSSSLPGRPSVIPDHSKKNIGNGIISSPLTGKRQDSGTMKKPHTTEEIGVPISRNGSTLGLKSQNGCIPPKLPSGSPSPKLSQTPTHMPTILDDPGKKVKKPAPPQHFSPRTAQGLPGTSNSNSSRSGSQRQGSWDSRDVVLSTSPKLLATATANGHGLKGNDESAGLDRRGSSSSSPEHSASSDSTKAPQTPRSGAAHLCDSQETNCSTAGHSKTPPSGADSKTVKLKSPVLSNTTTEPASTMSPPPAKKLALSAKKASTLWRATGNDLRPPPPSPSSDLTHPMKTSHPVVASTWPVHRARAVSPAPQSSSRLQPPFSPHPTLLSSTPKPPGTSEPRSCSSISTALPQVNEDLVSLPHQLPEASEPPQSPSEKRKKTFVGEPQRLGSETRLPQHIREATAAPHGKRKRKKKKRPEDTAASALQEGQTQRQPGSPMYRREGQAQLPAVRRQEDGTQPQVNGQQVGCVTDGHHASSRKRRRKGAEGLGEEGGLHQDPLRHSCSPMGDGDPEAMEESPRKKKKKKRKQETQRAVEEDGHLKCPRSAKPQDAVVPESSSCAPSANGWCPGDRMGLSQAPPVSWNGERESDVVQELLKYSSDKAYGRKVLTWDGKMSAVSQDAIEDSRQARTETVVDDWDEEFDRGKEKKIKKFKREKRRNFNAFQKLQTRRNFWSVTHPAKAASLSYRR
Procedure, shortened: as §1

USP38 = target: T2, USP38 (UniProt Q8NB14)
T2 sequence (whole entry): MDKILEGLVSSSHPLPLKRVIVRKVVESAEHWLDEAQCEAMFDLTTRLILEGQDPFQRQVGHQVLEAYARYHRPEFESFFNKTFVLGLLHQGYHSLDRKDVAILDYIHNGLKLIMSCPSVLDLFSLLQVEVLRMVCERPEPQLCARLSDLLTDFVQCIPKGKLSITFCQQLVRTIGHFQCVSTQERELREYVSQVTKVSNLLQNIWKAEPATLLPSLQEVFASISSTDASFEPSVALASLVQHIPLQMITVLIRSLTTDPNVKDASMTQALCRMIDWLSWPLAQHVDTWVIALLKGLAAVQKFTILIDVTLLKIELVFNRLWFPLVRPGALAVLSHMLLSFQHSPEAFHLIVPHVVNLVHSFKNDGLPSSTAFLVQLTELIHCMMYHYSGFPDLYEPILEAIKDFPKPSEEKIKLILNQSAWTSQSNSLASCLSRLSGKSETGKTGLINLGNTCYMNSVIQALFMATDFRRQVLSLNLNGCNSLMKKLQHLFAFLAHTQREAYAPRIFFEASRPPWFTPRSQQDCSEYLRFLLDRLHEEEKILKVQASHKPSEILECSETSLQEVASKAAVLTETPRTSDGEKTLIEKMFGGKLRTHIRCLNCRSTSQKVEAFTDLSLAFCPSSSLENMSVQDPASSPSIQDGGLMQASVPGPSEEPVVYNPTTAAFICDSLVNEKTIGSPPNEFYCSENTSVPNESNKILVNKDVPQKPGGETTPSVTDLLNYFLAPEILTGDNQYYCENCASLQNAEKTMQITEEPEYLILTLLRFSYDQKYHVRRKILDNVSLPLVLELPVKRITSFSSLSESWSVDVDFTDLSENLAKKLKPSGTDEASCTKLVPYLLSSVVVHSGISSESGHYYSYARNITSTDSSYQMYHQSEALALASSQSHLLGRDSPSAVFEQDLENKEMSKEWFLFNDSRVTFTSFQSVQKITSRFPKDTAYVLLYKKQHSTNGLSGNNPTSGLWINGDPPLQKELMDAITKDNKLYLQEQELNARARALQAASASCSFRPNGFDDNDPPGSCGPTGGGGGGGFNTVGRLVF
Procedure, shortened: as §1

USP39 = target: T3, USP39 (UniProt Q53GS9)
T3 sequence (whole entry): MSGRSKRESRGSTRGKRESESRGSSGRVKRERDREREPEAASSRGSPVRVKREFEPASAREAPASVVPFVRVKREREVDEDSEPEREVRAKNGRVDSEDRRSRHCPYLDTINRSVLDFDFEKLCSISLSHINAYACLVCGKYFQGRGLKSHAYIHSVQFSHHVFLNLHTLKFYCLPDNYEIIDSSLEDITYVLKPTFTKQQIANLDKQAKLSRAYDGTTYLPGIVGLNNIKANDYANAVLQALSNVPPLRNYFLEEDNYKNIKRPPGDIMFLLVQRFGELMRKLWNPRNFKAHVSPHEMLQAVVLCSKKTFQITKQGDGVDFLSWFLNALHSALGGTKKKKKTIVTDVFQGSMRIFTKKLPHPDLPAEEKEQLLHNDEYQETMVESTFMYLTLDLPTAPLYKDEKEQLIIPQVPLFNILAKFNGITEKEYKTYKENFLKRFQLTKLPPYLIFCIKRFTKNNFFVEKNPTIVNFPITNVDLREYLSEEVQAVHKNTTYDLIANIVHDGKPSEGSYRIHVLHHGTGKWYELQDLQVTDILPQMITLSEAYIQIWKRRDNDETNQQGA
Procedure, shortened: as §1

USP4 = target: T4, USP4 (UniProt Q13107)
T4 sequence (whole entry): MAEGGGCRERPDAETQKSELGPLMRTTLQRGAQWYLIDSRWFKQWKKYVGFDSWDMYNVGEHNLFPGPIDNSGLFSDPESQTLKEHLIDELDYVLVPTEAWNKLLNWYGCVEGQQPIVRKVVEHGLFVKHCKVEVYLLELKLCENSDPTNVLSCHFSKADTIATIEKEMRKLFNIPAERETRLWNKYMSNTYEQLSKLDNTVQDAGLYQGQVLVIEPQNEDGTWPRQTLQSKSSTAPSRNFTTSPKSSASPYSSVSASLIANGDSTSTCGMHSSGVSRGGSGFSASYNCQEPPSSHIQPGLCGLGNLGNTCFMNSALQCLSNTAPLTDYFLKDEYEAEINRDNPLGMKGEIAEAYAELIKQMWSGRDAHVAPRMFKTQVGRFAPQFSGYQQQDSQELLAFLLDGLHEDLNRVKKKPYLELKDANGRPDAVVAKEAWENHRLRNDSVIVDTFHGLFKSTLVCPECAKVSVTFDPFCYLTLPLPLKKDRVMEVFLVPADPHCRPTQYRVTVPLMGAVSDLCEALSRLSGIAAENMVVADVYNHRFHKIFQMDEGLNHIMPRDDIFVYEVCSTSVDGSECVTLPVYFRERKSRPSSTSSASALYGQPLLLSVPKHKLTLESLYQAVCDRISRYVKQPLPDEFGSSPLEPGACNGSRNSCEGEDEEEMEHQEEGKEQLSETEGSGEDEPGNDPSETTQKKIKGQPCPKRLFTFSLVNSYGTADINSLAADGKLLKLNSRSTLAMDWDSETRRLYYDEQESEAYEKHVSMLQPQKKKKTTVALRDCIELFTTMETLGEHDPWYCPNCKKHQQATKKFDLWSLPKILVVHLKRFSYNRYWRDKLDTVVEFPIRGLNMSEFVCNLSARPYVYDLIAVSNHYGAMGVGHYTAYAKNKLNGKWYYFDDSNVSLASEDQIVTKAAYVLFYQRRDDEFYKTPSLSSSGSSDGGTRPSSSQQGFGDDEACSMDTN
Procedure, shortened: as §1

Measured: log2 ratio of Biotin-Ahx-Ub-VS probe labelling

CN(CCc1ncc(Br)cn1)C(=O)CCl.Cl
inactive: USP34 -0.228 | USP36 -0.122 | USP38 -0.00939 | USP39 0.3 | USP4 -0.0898
